Data: PubChem BioAssay (NCI)
This is part of a sample that, as a whole, favours compounds with a hit. Of some 79,000 tested, about 15% had one in any assay. Values without a mark were called inactive. The source made the active and inactive calls. Cut-off read from the data, not from the text of the source: active = growth inhibition above about 70%; inactive = the rest.

Tests used:
[1] = NCI Yeast Anticancer Drug Screen. Data for the rad50 strain (AID 155);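 note: 0% = growth of vehicle-only cultures of the same strain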; settings: S. cerevisiae rad50 strain growth inhibition, active compounds read high
How it was run: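 DNA repair mutant yeast, compound exposure, growth read-out; inhibition is taken relative to vehicle.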

[2] = NCI Yeast Anticancer Drug Screen. Data for the mec2-1 strain (AID 157); settings: S. cerevisiae mec2-1 strain, active compounds read high
How it was run: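 mec2-1 yeast strain, carrying an alteration in DNA damage repair or cell cycle control, was exposed to compounds; growth inhibition was measured relative to vehicle-treated controls.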

[3] = NCI Yeast Anticancer Drug Screen. Data for the sgs1 mgt1 strain (AID 161);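 note: 0% = growth of cultures given vehicle only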; settings: S. cerevisiae sgs1 mgt1 strain, active compounds read high
How it was run: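 This yeast growth screen uses a strain with defined DNA-repair lesions; compound-treated growth is compared with vehicle-treated growth.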

[4] = NCI Yeast Anticancer Drug Screen. Data for the cln2 rad14 strain (AID 165);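 note: 0% = growth equal to vehicle treated cultures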; settings: S. cerevisiae cln2 rad14 strain, active compounds read high
How it was run: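 Yeast carrying cln2 and rad14 alterations (cell cycle control and DNA damage repair) were exposed to compounds. Growth inhibition was measured against vehicle-treated controls.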

[5] = NCI Yeast Anticancer Drug Screen. Data for the bub3 strain (AID 167); settings: S. cerevisiae bub3 mutant strain, active compounds read high
How it was run: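 In this screen, a yeast mutant lacking normal mitotic checkpoint function is challenged with compound. Relative growth versus vehicle gives the inhibition value.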

[6] = NCI Yeast Anticancer Drug Screen. Data for the mlh1 rad18 strain (AID 175); settings: S. cerevisiae mlh1 rad18 strain growth inhibition, active compounds read high
How it was run: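 Growth inhibition of the yeast strain was measured after compound exposure and expressed relative to vehicle-treated controls. The strain carries defined defects in DNA damage repair.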

[7] = at 5.0 µM (retest, dose inferred, filed as 0.5)
[8] = at 50.0 µM (retest, dose inferred, filed as 5.0)

| SMILES | growth inhibition [1, 7] | growth inhibition [1, 8] | growth inhibition ([1]; at 50.0 µM) | growth inhibition [2, 7] | growth inhibition [2, 8] | growth inhibition ([2]; at 50.0 µM) | growth inhibition [3, 7] | growth inhibition [3, 8] | growth inhibition ([3]; at 50.0 µM) | growth inhibition [4, 7] | growth inhibition [4, 8] | growth inhibition ([4]; at 50.0 µM) | growth inhibition [5, 7] | growth inhibition [5, 8] | growth inhibition ([5]; at 50.0 µM) | growth inhibition [6, 7] | growth inhibition [6, 8] | growth inhibition ([6]; at 50.0 µM) |
| --- | --- | --- | --- | --- | --- | --- | --- | --- | --- | --- | --- | --- | --- | --- | --- | --- | --- | --- |
| CC(=O)Oc1cc(Cl)ccc1Cc1ccc(Cl)cc1OC(C)=O | 0% | 87% (active) | 94.5% (active) | 1% | 78% (active) | 91.4% (active) | 0% | 76% (active) | 85.1% (active) | 2% | 89% (active) | 90.7% (active) | 2% | 83% (active) | 94.8% (active) | 1% | 90% (active) | 94.7% (active) |
| COc1cc2c(cc1O)CCN[C@@]21CS[C@H]2c3c(OC(C)=O)c(C)c4c(c3C(COC1=O)N1C2C2c3c(cc(C)c(OC)c3O)CC([C@@H]1O)N2C)OCO4 (stereo not given in full) | 98% (active) | 99% (active) | 92.7% (active) | 99% (active) | 99% (active) | 94% (active) | 99% (active) | 99% (active) | 93.4% (active) | 99% (active) | 99% (active) | 91.6% (active) | 99% (active) | 99% (active) | 93.2% (active) | 99% (active) | 99% (active) | 92% (active) |
| CSC(=S)N/N=C(C)/C=C/c1ccccc1 | 9% | 98% (active) | 98.2% (active) | 14% | 98% (active) | 98.5% (active) | 25% | 98% (active) | 97.7% (active) | -10% | 94% (active) | 97.8% (active) | 13% | 98% (active) | 97.4% (active) | 20% | 93% (active) | 95.3% (active) |
| CC(=O)c1c(O)c2cccc3c2n(c1=O)CCC3 | 26% | 99% (active) | 97.2% (active) | -13% | 99% (active) | 91.6% (active) | 4% | 98% (active) | 94.9% (active) | 3% | 98% (active) | 71.3% (active) | -2% | 99% (active) | 84.4% (active) | 11% | 98% (active) | 95.3% (active) |
| COc1ccc(I)c(C=NC2CCCCC2)c1C | 41% | 94% (active) | 97.2% (active) | 16% | 82% (active) | 91.5% (active) | 41% | 92% (active) | 99% (active) | 1% | 88% (active) | 41.8% | 35% | 94% (active) | 89.4% (active) | 27% | 93% (active) | 94.7% (active) |
